Pol kappa inh-1 = inhibitors of human DNA polymerase kappa; Q9UBT6; Potency, µM (series often up to 107 µM), inactives show top-dose activity, negative = inhibition, actives largely listed as inhibitors; purified Pol kappa, fluorescent DNA synthesis assay, 10 min; 0.53% of 400,000 active; also: potency is read from the fitted curve at half-maximal effect; % is scaled to controls: 0 for no effect and ±100 for the full control effect
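Kinetic fluorescence readout at 0 and 10 min followed reaction start with substrate at 50 nM final. Beforehand, enzyme (10 nM Pol kappa) stood 15 min with compound at room temperature; buffer-only wells were negative controls.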
WRN inhibitor = blocks human WRN helicase; Q14191; WRN helicase unwinding, fluorescent forked duplex, kinetic; Potency, µM (titrated, usually from 114 µM), for the others: at the highest dose activity change, negative = inhibition, most hits filed as inhibitors; 0.46% of 360,000 active; also: potency is read from the fitted curve at half-maximal effect; % is scaled to controls: 0 for no effect and ±100 for the full control effect; nearly all actives have a fitted effect of over 55% in size
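Kinetic red-fluorescence monitoring (525/598 nm) tracks WRN helicase activity after 100 nM fluorophore-quencher forked duplex and 2 mM ATP are added to 20 nM enzyme pretreated 15 min at room temperature with compound.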
Pol beta inh = blocks human DNA polymerase beta activity | P06746 | Pol beta primer extension/strand displacement, fluorescence kinetic | Potency, µM (highest dose often 114 µM), without a hit: top-dose activity change, negative = inhibition, actives largely listed as inhibitors | 1.3% of 340,000 active; also: potency is read from the fitted curve at half-maximal effect; % is scaled to controls: 0 for no effect and ±100 for the full control effect
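Pol beta (10 nM) was preincubated with compound for 15 min at room temperature. The reaction was then started with 50 nM substrate and read immediately and after a further 10 min at room temperature.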
Pol iota inh = inhibitors of human DNA polymerase iota. Q9UNA4. Pol iota fluorescent replication assay, 10 min. Potency, µM (doses to about 115 µM), for the others: top-dose activity, negative = inhibition, actives largely listed as inhibitors. 1% of 390,000 active. AID 588590; also: potency is read from the fitted curve at half-maximal effect
Target sequence (Q9UNA4 whole entry, looked up): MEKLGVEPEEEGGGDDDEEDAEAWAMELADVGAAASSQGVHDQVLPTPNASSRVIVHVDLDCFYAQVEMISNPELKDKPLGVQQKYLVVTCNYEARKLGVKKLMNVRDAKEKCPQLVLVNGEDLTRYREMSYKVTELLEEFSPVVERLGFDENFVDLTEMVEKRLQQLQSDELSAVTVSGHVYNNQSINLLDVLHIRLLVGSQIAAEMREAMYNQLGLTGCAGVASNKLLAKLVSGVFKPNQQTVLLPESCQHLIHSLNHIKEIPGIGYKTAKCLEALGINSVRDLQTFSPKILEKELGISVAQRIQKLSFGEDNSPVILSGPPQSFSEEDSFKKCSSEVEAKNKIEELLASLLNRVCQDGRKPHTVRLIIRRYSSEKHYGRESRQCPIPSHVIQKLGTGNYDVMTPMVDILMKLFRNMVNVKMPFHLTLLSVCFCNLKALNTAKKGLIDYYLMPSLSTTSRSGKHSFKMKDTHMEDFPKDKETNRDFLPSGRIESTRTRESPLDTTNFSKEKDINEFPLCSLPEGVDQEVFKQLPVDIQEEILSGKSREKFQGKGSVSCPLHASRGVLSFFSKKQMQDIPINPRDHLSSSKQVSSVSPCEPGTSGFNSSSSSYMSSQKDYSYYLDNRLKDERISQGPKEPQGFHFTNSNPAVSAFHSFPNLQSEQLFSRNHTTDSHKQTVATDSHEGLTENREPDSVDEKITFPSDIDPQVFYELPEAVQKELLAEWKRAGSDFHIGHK
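Pol iota at 10 nM preincubated 15 min with compounds at room temperature; reaction started with fluorescent substrate, 50 nM final. Fluorescence read kinetically at 0 and 10 min; buffer-only wells as negative control.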
Pol eta inh-1 = blocks human DNA polymerase eta activity | Q9Y253 | recombinant Pol eta, fluorescent DNA replication assay | Potency, µM (titrated, usually from 114 µM), for inactives: at the top dose activity change, negative = inhibition, usual class: inhibitors | 1.2% of 390,000 active; also: potency is read from the fitted curve at half-maximal effect; % is scaled to controls: 0 for no effect and ±100 for the full control effect
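Pol eta (10 nM) was preincubated with compounds for 15 min at room temperature, after which fluorescent replication substrate (50 nM final) was added to start the reaction. Fluorescence was read kinetically at 0 and 10 min.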
PI5P4K alpha inh = blocks human PI5P4K alpha kinase activity; PI5P4Kalpha enzyme, ADP-Glo luminescence, 60 min; hits give low values; max response, %; P48426; 1.2% of 330,000 active; active = max response of -50% or lower; inconclusive = between -30% and -50%; inactive = -30% or higher; also: value at the top dose of about 77 µM; % is scaled to controls: 0 for no effect and ±100 for the full control effect
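Compounds were pin-transferred onto PI5P4Kalpha and substrate in HEPES pH 7.4 buffer with EGTA, CHAPS and 5% DMSO. ATP (5 microM final) started the reaction, which ran 60 minutes at room temperature before ADP-Glo detection.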
PGK validate = validation of Trypanosoma brucei phosphoglycerate kinase inhibitors. shares compounds with Pol kappa inh-1. TbPGK coupled GAPDH assay, Kinase-Glo luminescence. Potency, µM (top dose mostly 57.5 µM), without a hit: at the top dose activity change, negative = inhibition, hits mostly inhibitors. 79% of 500 active; also: potency is read from the fitted curve at half-maximal effect; % is scaled to controls: 0 for no effect and ±100 for the full control effect; nearly all actives have a fitted effect of over 65% in size
Pol iota confirm = Human Pol iota inhibitor confirmatory assay; Potency, µM, actives largely listed as inhibitors; 77% of 1,500 active; Pol iota primer extension, TAMRA/BHQ fluorescence; AID 720496; shares compounds with Pol kappa inh-1; also: potency is read from the fitted curve at half-maximal effect
GALK confirm = confirmation of human galactokinase (GALK) inhibitors; shares compounds with Pol eta inh-1; purified GALK, Kinase-Glo ATP depletion luminescence; Potency, µM (highest dose often 115 µM), without a hit: at the top dose activity, negative = inhibition, hits mostly inhibitors; 70% of 150 active
Redox cycling = redox cycling activity in phenol red-HRP assay | 40% of 150 active | Potency, µM (doses to about 115 µM), without a hit: top-dose activity change, negative = H2O2 signal, most hits filed as inhibitors | shares compounds with Pol eta inh-1 | Phenol red-HRP H2O2 redox cycling, absorbance 600 nm | AID 2035
HEK293 viability = reduces HEK-293 cell viability in GALK counter-screen; 10% of 170 active; AID 2547; Potency, µM (series often up to 46.1 µM), without a hit: at the top dose activity change, negative = cytotoxicity, most hits filed as inhibitors; shares compounds with Pol eta inh-1; HEK-293 viability, ATP luminescence (CellTiter-Glo), 24/48 h; also: potency is read from the fitted curve at half-maximal effect; % is scaled to controls: 0 for no effect and ±100 for the full control effect
Pol kappa inh-2 = confirmation of human DNA polymerase kappa inhibitors; Potency, µM, hits mostly inhibitors; AID 720501; shares compounds with Pol eta inh-1; 76% of 920 active; purified Pol-kappa, fluorescent strand-displacement substrate; also: potency is read from the fitted curve at half-maximal effect
Pol eta inh-2 = Pol eta (human) inhibition, cherry-pick confirmation; Pol eta primer extension, TAMRA/BHQ fluorescence, 10 min; 64% of 2,600 active; AID 720502; shares compounds with Pol eta inh-1; Potency, µM, actives largely listed as inhibitors; also: potency is read from the fitted curve at half-maximal effect
An asterisk follows results filed as active; ? = inconclusive; . = no result given; [ ] = dose if it differs, or a comment. The list is not random: actives were taken first. Their share in the collection is about 2.8%. Unless noted, calls follow the shape of the dose curve; as a rule, active = well fitted curve in the direction sought with a large enough effect; inconclusive = small, poorly fitted or top-dose-only effect, or another doubt; inactive = no such curve, though single readings can be large; an effect the other way counts as inactive or inconclusive.

SMILES	Pol kappa inh-1	WRN inhibitor	Pol beta inh	Pol iota inh	Pol eta inh-1	PI5P4K alpha inh	Pol iota confirm	Pol eta inh-2	others
N=C1C(c2nc(-c3ccc(Cl)cc3)cs2)=C(O)CN1NC(=O)c1ccc(O)cc1	-3%	-10%	?	-25%	-18%	?	.	.
Oc1cc(Nc2ccccc2)cc2cccnc12	-28%	.	.	21%	-4%	.	.	.
O=C(O)CCN1C(=O)/C(=C\c2cccc(Oc3ccccc3)c2)SC1=S	?	?	?	25µM*	40µM*	0	?	76*
Cn1nc(-c2ccccn2)nc2c(=O)n(C)c(=O)nc1-2	6%	-8%	?	-96%	0.71µM*	-6	.	.	PGK validate=1.6µM*;GALK confirm=2.7µM*;Redox cycling=2.7µM*;HEK293 viability=4µM*
O=C1c2ccccc2C(=O)C12OC2c1cccc2ccccc12 (stereo unspecified)	-2%	-10%[57.1 µM]	10%	3.5µM*	20µM*	-17	?	38*	GALK confirm=17µM*;Redox cycling=13µM*;HEK293 viability=-27%
Cn1cnnc1SCC(=O)Nc1ncc([N+](=O)[O-])s1	71µM*	40µM*	.	7.9µM*	2.8µM*	-50*	19*	15*	Pol kappa inh-2=3.4*
O=[N+]([O-])c1cc(/C=N/n2c(-c3cccnc3)n[nH]c2=S)ccc1Cl	?	?	5.6µM*	?	20µM*	?	17*	43*
CCOc1ccc(NC(=O)Cn2cc(C(=O)c3ccc(CC)cc3)c(=O)c3cc(C)ccc32)cc1	-9%	.	?	16%	50µM*	.	?	.
CO[C@@H]1CN(C)C(=O)c2cc(NC(=O)Nc3cc(F)ccc3F)ccc2OC[C@H](C)N(C(=O)c2cnccn2)C[C@@H]1C	.	4%	.	.	.	5	.	.
C=CCn1c(SCCC)nc2ccccc2c1=O	-5%	.	.	6%	.	.	.	.
Nc1ccc(Nc2ccccc2)c(S(=O)(=O)O)c1	79µM*	?	11µM*	11µM*	16µM*	-25	47*	38*	Pol kappa inh-2=8.4*
O=C(O)c1ccc(NC2=C/C(=N/S(=O)(=O)c3ccccc3)c3ccccc3C2=O)cc1	-11%	?	-24%	?	8.9µM*	?	19*	21*	GALK confirm=?;Redox cycling=6µM*;HEK293 viability=11µM*
O=C(CNC(=O)c1ccc(Cl)cc1)OCc1cc(=O)n2ccsc2n1	-8%	.	-1%	7%	-1%	.	.	.
Cc1cc(NC(=O)CSc2ccc(-c3nc4cc(C)c(C)cc4[nH]3)cn2)no1	8%	-22%	0%	23%	-16%	.	.	.	PGK validate=5%
O=C1C(=O)c2ccc(-c3ccccc3)cc2-c2ccccc21	-5%	-1%[11.6 µM]	13%	2%	5.6µM*	.	?	30*	GALK confirm=6µM*;Redox cycling=3µM*;HEK293 viability=7.9µM*
CCC(=O)Nc1ccc2nc(SCCOc3ccccc3)sc2c1	-6%	.	-19%	?	-5%	.	.	.
CCCCc1ccc(-n2nc3cc(C)c(NC(=O)Cc4ccccc4)cc3n2)cc1	-15%	.	-4%	?	12%	.	.	.
O=C(O)c1ccc(/C=C2\COc3ccccc3C2=O)cc1	2%	?	10%	?	?	-13	.	?
CCN(CC(=O)Nc1c(F)cccc1F)C(=O)c1ccc(OC)c(S(=O)(=O)NC2CCCC2)c1	.	-5%	.	.	-4%	3	.	.
CN(c1ccccc1C(=O)O)S(=O)(=O)c1ccc2[nH]c(=O)oc2c1	-18%	.	-6%	-21%	.	.	.	.
Cc1ccc(C(=O)Nc2nnc(CC(=O)N/N=C/c3ccc(O)c(O)c3)s2)cc1	?	20µM*	3.5µM*	?	3.5µM*	-58*	9.5*	17*	PGK validate=4.1µM*
CCN(CC)C1=N/C(=C\c2ccco2)C(=O)N1c1ccccc1	-12%	-13%[57.1 µM]	-10%	-26%	-4%	7	.	.
CCOc1ccc2[nH]c(=O)c(C(c3nnnn3Cc3ccco3)N3CCN(C)CC3)cc2c1 (stereo unspecified)	9%	4%	2%	68%	-20%	1	.	.	GALK confirm=-6%;Redox cycling=3%;HEK293 viability=0%
CCC(=O)Nc1ccc2nc3c(=O)[nH]c(=S)[nH]c3nc2c1	45µM*	?	40µM*	?	18µM*	-66*	27*	30*	Pol kappa inh-2=17*
O=C(NCCc1c[nH]c2ccccc12)C1CCC(=O)N(CCc2cccc(F)c2)C1 (stereo unspecified)	7%	11%	?	23%	-16%	5	.	.
CN(CCC#N)C(=O)COC(=O)c1c2c(nc3ccccc13)/C(=C\c1ccco1)CC2	22µM*	?	.	4µM*	11µM*	?	17*	34*
CN1N/C(=C\c2ccccc2)N=C2C(=O)N(C)C(=O)N=C21	?	.	.	-98%	.	.	2.7*	5.4*
COCc1cc(C)nc(OCC(=O)N/N=C/c2ccc(-c3cc([N+](=O)[O-])ccc3C)o2)c1C#N	-4%	-3%	13%	-7%	?	-2	.	.

High-throughput results: PubChem BioAssay, National Center for Advancing Translational Sciences (NCATS)
